Measured values: PubChem BioAssay AID1471 (National Center for Advancing Translational Sciences (NCATS), 2008)
The whole screen tested about 230,000 compounds, of which about 310 (0.13%) were called active. A call without a number means that no potency is given here. Not shown: some 2% with an inconclusive outcome. Calls come from the whole dose curve; as a rule, active = well fitted activation curve with a large enough effect; inconclusive = small, poorly fitted or top-dose-only effect; inactive = no such curve, though single readings can be large or run the other way. The sample as a whole holds a higher share of actives than the screen did.

Assay: qHTS Multiplex Assay to Identify Dual Action Probes in a Cell Model of Huntington: Cytoprotection (ATP); note: nearly all actives have a fitted effect of over 45% in size;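 for cytoprotection (ATP increase): toxic huntingtin expression switched on by the ecdysone agonist tebufenozide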
Conditions: PC12 HTT-Q103 induced, ATP luminescence, 40 h; series mostly up to 56.4 µM
In short: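 Cells were plated at 1500 per well in phenol red-free DMEM with 5% equine and 5% calf serum. Tebufenozide (100 nM final) and compounds were added, then ATPlite reagent, and luminescence was read.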
Potency is the fitted concentration of half-maximal effect.

| SMILES | cytoprotection (ATP increase) | Potency |
| --- | --- | --- |
| COc1ccc(CCCOC(Cn2ccnc2)c2ccc(OC)cc2)cc1 (stereo unspecified) | inactive |  |
| O=C(O)C1CCCN(CCC=C(c2ccccc2)c2ccccc2)C1 (stereo unspecified) | inactive |  |
| COc1ccccc1CN(C)c1nnnn1-c1ccccc1 | inactive |  |
| O=P(O)(O)C(O)c1ccc2ccccc2c1 (stereo unspecified) | inactive |  |
| COc1ccc(-c2c(C)cc3oc(=O)cc(-c4ccccc4)c3c2C)cc1F | inactive |  |
| COC(=O)C(C(=O)OC)C1c2ccccc2C=C(C2CC2)N1C(=O)OC (stereo unspecified) | inactive |  |
| C/C=C/C=N/NC(=O)c1ccncc1 | inactive |  |
| Cc1ccc(NC(=O)O[C@@H]2C(=O)c3cc(Br)ccc3O[C@H]2c2ccc3c(c2)OCO3)cc1Br | inactive |  |
| N#Cc1ccc(-c2nc3cc(C#N)c(C#N)cc3nc2-c2ccccc2)cc1C#N |  | 2820 nM (active) |
| CC(C)(C)NCC(O)COc1cccc2[nH]c(=O)[nH]c12 (stereo unspecified) | inactive |  |
| C=CCC(C)(O)c1ccco1 (stereo unspecified) | inactive |  |
| COc1ccc(CC(N)C(=O)NC2C(O)[C@H](n3cnc4c(N(C)C)ncnc43)O[C@@H]2CO)cc1 (stereo partly specified) | inactive |  |
| Nc1nc2c(ncn2[C@@H]2O[C@H](COP(=O)(O)OP(=O)(O)OP(=O)(O)O)[C@@H](O)C2O)c(=O)[nH]1 (stereo partly specified) | inactive |  |
| CC(O)[C@@H](N)C(=O)O (stereo partly specified) | inactive |  |
| COCCNc1nc2nonc2nc1N(C)Cc1ccc(C)cc1 | -6.59% [at 10 µM] (inactive) |  |
| COC(=O)C1=C(C(=O)OC)[C@@H]2N(C)c3ccccc3[C@@]23C[C@@H](C(=O)OC)N(S(=O)(=O)c2cccs2)C3=N1 | -27.2% [at 10 µM] (inactive) |  |
| COC(=O)C1=C(C(=O)OC)[C@@H]2N(C)c3ccccc3[C@@]23C[C@@H](C(=O)OC)N(S(=O)(=O)c2ccc(Br)cc2)C3=N1 | 7.44% [at 10 µM] (inactive) |  |
| COC(=O)C/C=C/[C@@H](C)[C@H](NC(=O)OCC(Cl)(Cl)Cl)c1ccccc1 | inactive |  |
| CCNc1nc(NC(C)C)nc(OCCOC(=O)c2ccccc2)n1 | -7.6% [at 10 µM] (inactive) |  |
| COc1ccc(C2(C#N)CCC(C(=O)O)CC2)cc1OC1CCCC1 (stereo unspecified) | inactive |  |
| O=C(N/N=C/c1cccc2cccnc12)[C@H]1C[C@@H]1c1ccccc1 | 23.6% [at 10 µM] (inactive) |  |

| SMILES | cytoprotection (ATP increase) | Potency |
| --- | --- | --- |
| O=C(OCc1ccccc1)c1ccc(O)cc1 | inactive |  |
| COC(=O)C1=C(C(=O)OC)[C@@H]2Nc3ccccc3[C@@]23C[C@@H](C(=O)OC)N(S(=O)(=O)c2ccc([N+](=O)[O-])cc2)C3=N1 | 9.32% [at 10 µM] (inactive) |  |
| CC(=O)Oc1ccccc1C1=NN(C(C)=O)C(c2ccccc2)C1 (stereo unspecified) | inactive |  |
| CCCCCCCC[C@@H](O)/C=C/C=C/C=C\[C@@H](O)CCCC(=O)O | inactive |  |
| c1ccc(CSc2ncnc3c2sc2nc(N4CCOCC4)c4c(c23)CCCC4)cc1 | inactive |  |
| NC(=O)c1c(NC(=O)CSc2nc(N)cc(=O)[nH]2)sc2c1CCCC2 | 2.28% [at 10 µM] (inactive) |  |
| COc1ccc(C2CC(=O)Oc3ccc(C(C)(C)C)cc32)cc1 (stereo unspecified) | inactive |  |
| CCCN(CCc1ccccc1)C1CCc2c(O)cccc2C1 (stereo unspecified) | inactive |  |
| CC/C=C\C/C=C\C/C=C\C/C=C\C/C=C\C/C=C\CCC(=O)NCCc1ccc(O)c(O)c1 | inactive |  |
| CCOC(=O)N1CCN(CC(=O)Nc2ccc(F)cc2)CC1 | -4.62% [at 10 µM] (inactive) |  |
| COC(=O)C1=C(C(=O)OC)[C@@H]2N(Cc3ccccc3)c3ccccc3[C@@]23C[C@@H](C(=O)OC)N(S(=O)(=O)c2ccc(C(F)(F)F)cc2)C3=N1 | 23.4% [at 10 µM] (inactive) |  |
| COC(=O)C1=C(N)Oc2cc(C)[nH]c(=O)c2C1c1ccc(Cl)cc1 (stereo unspecified) | -1.17% [at 10 µM] (inactive) |  |
| FCOC(C(F)(F)F)C(F)(F)F | inactive |  |
| COC(=O)c1cc(C(=O)OCC(=O)Nc2cc(C)on2)cc([N+](=O)[O-])c1 | -6.88% [at 10 µM] (inactive) |  |
| C[C@H]1Cc2c(-c3ccccc3)nc3c(c2CO1)CN(C(=O)C1CC1)CC3 | -5.29% [at 10 µM] (inactive) |  |
| N#Cc1ccc(-c2ccc(F)cc2)nc1Sc1ccccc1 | inactive |  |
| NC(=O)C(=O)N/N=C/c1ccc([N+](=O)[O-])o1 | inactive |  |
| Oc1ccc(Cl)c2c1CCC2 | inactive |  |
| C[C@H]1Cc2c(COc3ccccc3)nc3c(c2CO1)CN(C(=O)NCc1ccco1)CC3 | 9.12% [at 10 µM] (inactive) |  |
| CCCCc1nnc(NC(=O)CSc2nc(N)cc(=O)[nH]2)s1 |  | 3160 nM (active) |
| CCOC(=O)C1=C(C(=O)OCC)C(C(=O)OCC)N(S(=O)(=O)C(F)(F)F)c2ccccc21 (stereo unspecified) | inactive |  |

| SMILES | cytoprotection (ATP increase) | Potency |
| --- | --- | --- |
| O=C1C=C(c2ccccc2)CCC1 | inactive |  |
| O=C1CCC[C@@H]2CC(N3CCCCC3)C[C@@H]3CCN1[C@H]23 (stereo partly specified) | inactive |  |
| CC(C)(O)c1ccccc1CC[C@H](SCC1(CC(=O)O)CC1)c1cccc(/C=C/c2ccc3ccc(Cl)cc3n2)c1 | inactive |  |
| COc1cc(OC)cc(-c2nc3ccccc3c(=O)n2NC(=O)c2cccnc2Cl)c1 | -11.8% [at 10 µM] (inactive) |  |
| O=C(O)C[C@@H]1NC(=O)[C@H](Cc2ccccc2)NC1=O | inactive |  |
| Cc1cccc(C)c1NC(=O)NC1=CCCN1C | inactive |  |
| CCCCCCCCCCCCCCCCO | inactive |  |
| C[C@H]1Cc2c(-c3ccccc3)nc3c(c2CO1)CN(S(=O)(=O)c1ccc(Cl)c2nonc12)CC3 | -22.4% [at 10 µM] (inactive) |  |
| COc1ccc(-c2nc3c(c4c2C[C@H](c2ccccc2)OC4)CN(C(=O)c2cccnc2)CC3)c(C)c1 | 27.4% [at 10 µM] (inactive) |  |
| COc1ccc(-c2noc(-c3ccc(C)cc3)n2)cc1 | inactive |  |
| CC1(C)O[C@@H]2C[C@@H]3[C@H]4C[C@@H](F)C5=CC(=O)C=C[C@]5(C)[C@@]4(F)[C@@H](O)C[C@]3(C)[C@]2(C(=O)CO)O1 | inactive |  |
| O=C(NCCSCc1ccccc1)c1ccc(Cl)c(S(=O)(=O)N2CCOCC2)c1 |  | 398 nM (active) |
| CO[C@@]12[C@@H](COC(N)=O)C3=C(C(=O)C(C)=C(N)C3=O)N1C[C@@H]1N[C@@H]12 | inactive |  |
| Cc1ccc(-c2cccc([C@H]3[C@@H]4C=CC[C@@H](C)[C@@H]4C(=O)N3Cc3ccccc3)c2)cc1 | inactive |  |
| Cc1cc2oc(=O)cc(-c3ccccc3)c2c(C)c1-c1ccc(OC(F)(F)F)cc1 | inactive |  |
| CC(C)C1=CC2=CC[C@H]3[C@](C)(C(=O)O)CCC[C@]3(C)C2CC1 (stereo partly specified) | inactive |  |
| C[C@H]1Cc2c(COc3ccccc3)nc3c(c2CO1)CN(C(=O)Nc1cccc(C#N)c1)CC3 | -20.7% [at 10 µM] (inactive) |  |
| NNc1nnc(NN)c2ccccc12 | inactive |  |
| CCCCC/C=C\CC1OC1CCCCCCCC(=O)O (stereo unspecified) | inactive |  |
